Assay results published in PubChem BioAssay AID1159580 (chemical genetic matrix, 2015).
The whole screen tested about 5,500 compounds, of which about 2,000 (36%) were called active. Not shown: some 18% with an inconclusive outcome. Rule as the data show it: active = normalized growth mostly below about 0.91 (no sharp cut-off); inconclusive = no clear call, values can overlap the other calls; inactive = mostly above about 0.92. The list shows a part of the results.

Experiment: chemical genetic growth profiling, strain panel (AID 1159580);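 also: tested at 20 µM; growth read once vehicle control cultures reached saturation at 30 °C; 1 = growth at the plate median or of vehicle wells; lower values mean less growth of the strain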
Conditions: S. cerevisiae deletion strains, growth OD

Measured: normalized growth

CC(=O)O[C@H]1CCC2(C)C3=C(CCC2C1(C)C)[C@]1(C)CCC(C(C)CCC=C(C)C)[C@@]1(C)CC3 (stereo not given in full)
inactive: locus YAL021C, strain ccr4, active compounds read low 1.05 | locus YAL026C, strain drs2, active compounds read low 0.971 | locus YAL030W, strain snc1, active compounds read low 0.996 | locus YBL061C, strain skt5, active compounds read low 0.99 | locus YBR009C, strain hhf1, active compounds read low 0.998 | locus YBR023C, strain chs3, active compounds read low 0.984 | locus YBR171W, strain sec66, active compounds read low 0.994 | locus YBR231C, strain swc5, active compounds read low 0.961 | locus YBR279W, strain paf1, active compounds read low 0.996 | locus YCL011C, strain gbp2, active compounds read low 1.01 | locus YCL016C, strain dcc1, active compounds read low 1.01 | locus YCL061C, strain MRC1, active compounds read low 0.995 | locus YCL069W, strain vba3, active compounds read low 0.999 | locus YCR088W, strain abp1, active compounds read low 1 | locus YDL005C, strain med2, active compounds read low 0.983 | locus YDL040C, strain nat1, active compounds read low 0.991 | locus YDR001C, strain nth1, active compounds read low 1.01 | locus YDR069C, strain doa4, active compounds read low 0.966 | locus YDR137W, strain rgp1, active compounds read low 0.957 | locus YDR159W, strain sac3, active compounds read low 0.965 | locus YDR195W, strain ref2 0.958 | locus YDR297W, strain sur2, active compounds read low 0.993 | locus YDR334W, strain swr1, active compounds read low 1 | locus YDR335W, strain msn5, active compounds read low 1.01 | locus YDR392W, strain spt3, active compounds read low 0.979 | locus YEL003W, strain gim4, active compounds read low 0.969 | locus YEL037C, strain rad23, active compounds read low 0.999 | locus YEL061C, strain CIN8 (second series), active compounds read low 1.01 | locus YER015W, strain faa2, active compounds read low 0.996 | locus YER016W, strain bim1, active compounds read low 0.995 | locus YER111C, strain swi4, active compounds read low 0.986 | locus YER155C, strain BEM2 (second series), active compounds read low 1.02 | locus YFR010W, strain ubp6, active compounds read low 0.97 | locus YGL167C, strain pmr1, active compounds read low 0.99 | locus YGL173C, strain kem1, active compounds read low 0.971 | locus YGL227W, strain vid30, active compounds read low 0.996 | locus YGL240W, strain doc1, active compounds read low 0.988 | locus YGL253W, strain hxk2, active compounds read low 0.933 | locus YHR013C, strain ard1, active compounds read low 1.02 | locus YHR027C, strain rpn1, active compounds read low 0.993 | locus YHR030C, strain SLT2, active compounds read low 0.968 | locus YHR079C, strain IRE1, active compounds read low 0.994 | locus YHR142W, strain chs7, active compounds read low 0.994 | locus YJL092W, strain hpr5, active compounds read low 0.996 | locus YJL095W, strain BCK1 (second series), active compounds read low 0.999 | locus YJL095W, strain BCK1, active compounds read low 0.956 | locus YJL115W, strain asf1, active compounds read low 0.987 | locus YJL129C, strain trk1, active compounds read low 0.977 | locus YJL154C, strain vps35, active compounds read low 0.999 | locus YJL164C, strain tpk1, active compounds read low 1.03 | locus YJL166W, strain qcr8, active compounds read low 0.98 | locus YJL187C, strain SWE1, active compounds read low 0.997 | locus YJR066W, strain TOR1, active compounds read low 0.937 | locus YKL160W, strain elf1, active compounds read low 1.03 | locus YKR026C, strain gcn3, active compounds read low 0.992 | locus YKR091W, strain srl3, active compounds read low 1 | locus YLL001W, strain dnm1, active compounds read low 0.958 | locus YLL026W, active compounds read low 1 | locus YLL041C, strain sdh2, active compounds read low 1 | locus YLR027C, strain aat2, active compounds read low 1 | locus YLR113W, strain HOG1, active compounds read low 0.957 | locus YLR221C, strain rsa3, active compounds read low 0.98 | locus YLR258W, strain gsy2, active compounds read low 0.999 | locus YLR262C, strain YPT6 (second series), active compounds read low 0.951 | locus YLR320W, strain mms22, active compounds read low 0.995 | locus YLR342W, strain FKS1, active compounds read low 1 | locus YLR357W, strain rsc2, active compounds read low 0.996 | locus YLR370C, strain arc18, active compounds read low 0.988 | locus YLR384C, strain iki3, active compounds read low 0.968 | locus YML120C, strain ndi1, active compounds read low 1.01 | locus YMR058W, strain fet3, active compounds read low 0.975 | locus YMR125W, strain sto1, active compounds read low 1.02 | locus YMR129W, active compounds read low 1 | locus YMR205C, strain PFK2, active compounds read low 1.03 | locus YMR231W, strain pep5, active compounds read low 0.983 | locus YNL071W, strain lat1, active compounds read low 1.04 | locus YNL183C, strain NPR1, active compounds read low 0.896 | locus YNL209W, strain ssb2, active compounds read low 1.01 | locus YNL248C, strain rpa49, active compounds read low 0.97 | locus YNL322C, strain KRE1 (second series), active compounds read low 0.978 | locus YNR049C, strain mso1, active compounds read low 0.988 | locus YOR001W, strain rrp6, active compounds read low 0.923 | locus YOR070C, strain gyp1, active compounds read low 1 | locus YOR080W, strain dia2, active compounds read low 0.969 | locus YOR083W, strain WHI5, active compounds read low 1.02 | locus YOR106W, strain vam3, active compounds read low 1.02 | locus YOR231W, strain MKK1, active compounds read low 0.969 | locus YOR265W, strain rbl2, active compounds read low 1.01 | locus YOR270C, strain vph1, active compounds read low 0.814 | locus YOR290C, strain snf2, active compounds read low 1.02 | locus YPL051W, strain arl3, active compounds read low 0.989 | locus YPL078C, strain atp4, active compounds read low 1.04 | locus YPL106C, strain sse1, active compounds read low 1.09 | locus YPL240C, strain hsp82, active compounds read low 0.994 | locus YPL256C, strain CLN2, active compounds read low 0.979
